The values below come from the supplement of paper PMC6555819.

One assay has as its system PPARg:RXRa 270nM:90nM, anti-RXR (NR concentration 270 nM, RXRa partner concentration 90 nM). As to the kind of experiment: PBM binding z-score (relative to random genomic background probes); higher = stronger binding; sequences stand for … in GC…GCGATTGACAGCGTAGAATGAAGG
The method, boiled down:
(§1)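 The probes on custom Agilent 4×180K protein-binding microarrays were double-stranded, with 34-nt variable regions bearing direct-repeat seeds, single-nucleotide variants, half-site ablations and random human genomic background sequences. Incubation lasted 1 h with ligand-free nuclear receptor dimers in PBS pH 7.4, 2% milk, 0.02% Triton X-100, 1 mM DTT, 0.2 mg/mL BSA and 0.4 mg/ml salmon testes DNA. Antibodies against each partner (one per run) detected bound dimers, and fluorescence scans were regression-normalized. Binding z-scores take the random background probes as reference.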
On to ATGTCTAGGTAAAGTTCAGTGAAAGATCGATAGA, for which the PBM binding z-score stood at 4.55.

In turn, TATTGTAGATCAACAGGAGGTTAAGAAAGATCGA registered a PBM binding z-score of 0.531.

With ATCGAGAGGTCGAGGTGAGTATAGAGAAAGGGAA, the PBM binding z-score is 2.16.

Turning to TCTTGTAGATTAACAGGAGGTTAAGAAAGATCGA, the PBM binding z-score is 1.41.

Sequence CAAACTTGGTCACCGGAAGGTCAAAGTCCGCATG yielded a PBM binding z-score of 3.

Sequence TAGCCTAGGTCATGCGGGCCAGTATCGTGTCGGC displayed a PBM binding z-score of 2.29.

Regarding TCATATAGGTAAATGTGAAAGTCGAACGATATGA, the PBM binding z-score amounted to 2.01.

In turn, TAGCCAAGGTCATGGGCCAGTATACCACGCGAAC displayed a PBM binding z-score of 6.

In turn, ATTTCTAGGTAAAGTTCAGTGAAAGATCGATAGA had a PBM binding z-score of 4.21.

ACTAGGAGGCCAAGGGTCACTCAAGATTAGTCCG returned a PBM binding z-score of 7.94.

Turning to CCGACTGGGGCATAAGGATACCATAAGCCAGCCC, the PBM binding z-score is 1.46.

Regarding TCGACTAGGTTACCAATGGGGCATTCAGCTTTCT, the PBM binding z-score came to 1.78.

The sequence TCTTGTAGATCGGCAGGTTAAGAAAGCTGGCCAA yielded a PBM binding z-score of 1.28.

Sequence CAAACTAGGTCACGAAAGATCAAAGTCGAATGAC showed a PBM binding z-score of 7.69.

As to TCTTGTAGATCAGCAGGTTAAGGAAGCTGGCCAA, the PBM binding z-score came to 1.47.

As to GCGACTGGGGCATCAGCAGGTTACCAAAACTTAA, the PBM binding z-score was found to be 0.743.

CCTCGGAGGACAGAAGGTCAGAGCCGTCCGCTTT came in with a PBM binding z-score of 0.948.

ATTGAAAGGTCGACGAGGTGAGTATACACCGTTT: the PBM binding z-score worked out at 3.53.

The sequence CCTATTGGGCCAAAGGTCATTGATTCCAATGCTC yielded a PBM binding z-score of 9.98.

AATACAGGGTCACTAGGCGAGAGTAGGTACGAAT: the PBM binding z-score was found to be 6.14.

ACTAGTTGGTGAGCTGAGGTCACACACAATTCGG gave a PBM binding z-score of 2.09.

Take TCATATAGGTAAAGGTGAAAGGCGAACGATATGA: the PBM binding z-score amounted to 4.99.

As to TCTGCTAGGTCAGTTGGTCCGCTAACGAGCTGCC, the PBM binding z-score was determined as 1.28.

CGAACTCGGTCAAGGACAGTGAATCTCCGCACGC yielded a PBM binding z-score of 0.618.

The sequence CCTCGCAGGCCAATCTGGGTCACTCAAGGCTTGA gave a PBM binding z-score of 2.28.

In turn, TCATAGAGGTAAAGGTGAAAGTCGAACGATATGA came in with a PBM binding z-score of 5.04.

CCTAGTGGGCCATCAGGTCATTGATATCAACGTT gave a PBM binding z-score of 3.69.

ATCGAAAGGTGGAAGGTGAGTATACCCACCCGAA came in with a PBM binding z-score of 2.05.

In turn, AGAATGAGGTTATACGTAGATCAGGGGAGAAAGT gave a PBM binding z-score of 2.06.

As to TCTATTAGTTGATTAGGGCAACCGCAACAGCGGA, the PBM binding z-score was 1.95.

As to ACTTACGGGTTAACGAGGTTATAGCACGCGTATA, the PBM binding z-score was 2.16.

The sequence CGAACTGGGTCAGAACAGGACAGTGAAGGATGAT gave a PBM binding z-score of 3.9.

TCATATAGGCAAACAGGTGAAAGTCCGTAAGTTA showed a PBM binding z-score of 2.34.

In the case of GCACCAAGGTGAATAGGTCGTTGATGAGTAGGCG, the PBM binding z-score stood at 1.62.

In the case of AGAATGAGGTTATTAAGATCAGGGTATTGCGGTC, the PBM binding z-score was 1.62.

GCTTGTAGATCAAGGGTAAGAAAGACTAAGCTAA registered a PBM binding z-score of 4.2.

ACAGACAGGTGAGTGAAGGTAACTTAGCTGGACG: the PBM binding z-score is -0.15.

GCATATAGGTAATACAAGGTGAGAGTCCGATTGT: the PBM binding z-score is 1.19.

Sequence TCTCGGAGGACACGAAGGGCAGAGCTTTCCAGAG registered a PBM binding z-score of 0.753.

CCTGCTAGGTCGTGGTCAGCTAATCTACAGTATG: the PBM binding z-score worked out at 0.111.

The test system of a further assay is PPARg:RXRa 30nM:10nM, anti-RXR (NR concentration 30 nM, RXRa partner concentration 10 nM). The description is as above. In a few lines: as §1
Take ATGTCTAGGTAAAGTTCAGTGAAAGATCGATAGA: the PBM binding z-score amounted to 2.43.

In turn, TATTGTAGATCAACAGGAGGTTAAGAAAGATCGA had a PBM binding z-score of 0.596.

In the case of ATCGAGAGGTCGAGGTGAGTATAGAGAAAGGGAA, the PBM binding z-score is 0.414.

For TCTTGTAGATTAACAGGAGGTTAAGAAAGATCGA, the PBM binding z-score was 2.67.

The sequence CAAACTTGGTCACCGGAAGGTCAAAGTCCGCATG yielded a PBM binding z-score of 0.605.

With TAGCCTAGGTCATGCGGGCCAGTATCGTGTCGGC, the PBM binding z-score worked out at 0.00483.

TCATATAGGTAAATGTGAAAGTCGAACGATATGA yielded a PBM binding z-score of 3.79.

With TAGCCAAGGTCATGGGCCAGTATACCACGCGAAC, the PBM binding z-score stood at 2.19.

ATTTCTAGGTAAAGTTCAGTGAAAGATCGATAGA displayed a PBM binding z-score of 2.41.

For the sequence ACTAGGAGGCCAAGGGTCACTCAAGATTAGTCCG, the PBM binding z-score was found to be 7.43.

Turning to CCGACTGGGGCATAAGGATACCATAAGCCAGCCC, the PBM binding z-score stood at 0.0303.

As to TCGACTAGGTTACCAATGGGGCATTCAGCTTTCT, the PBM binding z-score turned out to be 2.68.

Sequence TCTTGTAGATCGGCAGGTTAAGAAAGCTGGCCAA returned a PBM binding z-score of 2.42.

Turning to CAAACTAGGTCACGAAAGATCAAAGTCGAATGAC, the PBM binding z-score was determined as 6.2.

The sequence TCTTGTAGATCAGCAGGTTAAGGAAGCTGGCCAA returned a PBM binding z-score of 2.53.

Take GCGACTGGGGCATCAGCAGGTTACCAAAACTTAA: the PBM binding z-score is -0.555.

CCTCGGAGGACAGAAGGTCAGAGCCGTCCGCTTT came in with a PBM binding z-score of -0.897.

ATTGAAAGGTCGACGAGGTGAGTATACACCGTTT gave a PBM binding z-score of 1.38.

Take CCTATTGGGCCAAAGGTCATTGATTCCAATGCTC: the PBM binding z-score came to 10.5.

Consider AATACAGGGTCACTAGGCGAGAGTAGGTACGAAT, for which the PBM binding z-score was 2.65.

Turning to ACTAGTTGGTGAGCTGAGGTCACACACAATTCGG, the PBM binding z-score was 0.341.

Consider TCATATAGGTAAAGGTGAAAGGCGAACGATATGA, for which the PBM binding z-score was found to be 4.35.

Sequence TCTGCTAGGTCAGTTGGTCCGCTAACGAGCTGCC yielded a PBM binding z-score of 1.13.

As for CGAACTCGGTCAAGGACAGTGAATCTCCGCACGC, the PBM binding z-score was -0.54.

Take CCTCGCAGGCCAATCTGGGTCACTCAAGGCTTGA: the PBM binding z-score was -0.176.

In the case of TCATAGAGGTAAAGGTGAAAGTCGAACGATATGA, the PBM binding z-score is 3.97.

CCTAGTGGGCCATCAGGTCATTGATATCAACGTT: the PBM binding z-score worked out at 1.05.

ATCGAAAGGTGGAAGGTGAGTATACCCACCCGAA: the PBM binding z-score was 0.816.

Turning to AGAATGAGGTTATACGTAGATCAGGGGAGAAAGT, the PBM binding z-score amounted to 0.697.

TCTATTAGTTGATTAGGGCAACCGCAACAGCGGA came in with a PBM binding z-score of 3.34.

Take ACTTACGGGTTAACGAGGTTATAGCACGCGTATA: the PBM binding z-score came out at 0.682.

Take CGAACTGGGTCAGAACAGGACAGTGAAGGATGAT: the PBM binding z-score worked out at 1.63.

TCATATAGGCAAACAGGTGAAAGTCCGTAAGTTA registered a PBM binding z-score of 3.4.

As to GCACCAAGGTGAATAGGTCGTTGATGAGTAGGCG, the PBM binding z-score turned out to be 0.404.

AGAATGAGGTTATTAAGATCAGGGTATTGCGGTC yielded a PBM binding z-score of 0.322.

In turn, GCTTGTAGATCAAGGGTAAGAAAGACTAAGCTAA yielded a PBM binding z-score of 1.91.

For ACAGACAGGTGAGTGAAGGTAACTTAGCTGGACG, the PBM binding z-score was -0.0448.

GCATATAGGTAATACAAGGTGAGAGTCCGATTGT had a PBM binding z-score of 0.605.

As for TCTCGGAGGACACGAAGGGCAGAGCTTTCCAGAG, the PBM binding z-score is 1.78.

Regarding CCTGCTAGGTCGTGGTCAGCTAATCTACAGTATG, the PBM binding z-score was -0.191.
